Data: PubChem BioAssay (NCI)
About 79,000 compounds went through this panel and 15% of them were active in at least one assay; those are over-represented in the sample as a whole. Cut-off read from the data, not from the text of the source: active = growth inhibition above about 70%; inactive = the rest.

How the values were obtained:
[1] = NCI Yeast Anticancer Drug Screen. Data for the rad50 strain (AID 155);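 note: 0% = growth of vehicle-only cultures of the same strain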; details: S. cerevisiae rad50 strain growth inhibition; at 50.0 µM; stronger effect = higher value
How it was run: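 Yeast carrying a defined DNA repair defect were exposed to test compounds, and growth was compared with vehicle-treated controls to give percent inhibition.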

[2] = NCI Yeast Anticancer Drug Screen. Data for the mec2-1 strain (AID 157); details: S. cerevisiae mec2-1 strain, at 50.0 µM, stronger effect = higher value
How it was run: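 Growth inhibition is read against vehicle-treated controls after compound exposure of the mec2-1 yeast strain, which is defective in DNA damage repair or cell cycle control.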

[3] = NCI Yeast Anticancer Drug Screen. Data for the sgs1 mgt1 strain (AID 161);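 note: 0% = growth of cultures given vehicle only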; details: S. cerevisiae sgs1 mgt1 strain, at 50.0 µM, stronger effect = higher value
How it was run: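 This yeast growth screen uses a strain with defined DNA-repair lesions; compound-treated growth is compared with vehicle-treated growth.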

[4] = NCI Yeast Anticancer Drug Screen. Data for the cln2 rad14 strain (AID 165);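 note: 0% = growth equal to vehicle treated cultures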; details: S. cerevisiae cln2 rad14 strain, at 50.0 µM, stronger effect = higher value
How it was run: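 Growth inhibition, relative to vehicle-treated controls, is the read-out. The test organism is a yeast strain with defined genetic alterations, cln2 rad14.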

[5] = NCI Yeast Anticancer Drug Screen. Data for the bub3 strain (AID 167); details: S. cerevisiae bub3 mutant strain, at 50.0 µM, stronger effect = higher value
How it was run: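 Compounds were applied to a genetically altered yeast strain carrying a cell-cycle control defect. Growth inhibition was scored against vehicle-treated controls.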

[6] = NCI Yeast Anticancer Drug Screen. Data for the mlh1 rad18 strain (AID 175); details: S. cerevisiae mlh1 rad18 strain growth inhibition; at 50.0 µM; stronger effect = higher value
How it was run: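 Cells of a genetically altered yeast strain, deficient in DNA damage repair, were treated with compound. Their growth was then compared with that of vehicle-treated cultures to give inhibition.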

Measured: growth inhibition

Cc1cc(C)n(-c2ccnc(-n3nc(C)cc3C)n2)n1
inactive: [1] 22% | [2] 23.9% | [3] 33.9% | [4] 7.7% | [5] 21.6% | [6] 40.3%

O=C(OCCN=C1c2ccccc2CCc2ccccc21)c1ccccc1
inactive: [1] -12.2% | [2] -6.45% | [3] 18.9% | [4] 6.8% | [5] 37.3% | [6] 0.4%

C/C=C/C(O)CCCC (configuration not stated)
inactive: [1] -13.2% | [2] -7.15% | [3] 4.15% | [4] 2.75% | [5] -28.2% | [6] -7.2%

Cc1nc(N)nc(C)c1N=Nc1ccc(Cl)cc1Cl
inactive: [1] -0.75% | [2] 6.8% | [3] 0.5% | [4] -7.3% | [5] -5.25% | [6] 9.6%

O=S(=O)(O)CCCCBr
inactive: [1] 3.6% | [2] -31.4% | [3] 16.8% | [4] -5% | [5] -3% | [6] 13.5%

COc1ccc(NNc2ccc(OC)cc2)cc1
inactive: [1] 0.95% | [2] 7.65% | [3] -4.7% | [4] 17.9% | [5] -5.1% | [6] -9.5%

Cc1cc(=O)n2cn[nH]c2n1
inactive: [1] 24.4% | [2] -11.6% | [3] 24.1% | [4] 5.25% | [5] 9.25% | [6] 25.8%

Cc1ccc(C(CCl)c2ccc(C)cc2)cc1
inactive: [1] -18.1% | [2] -1.45% | [3] -0.35% | [4] -36.5% | [5] -21.5% | [6] -2.95%

CCCN(CCC)CC(O)CN(CCC)CCC
inactive: [1] -0.4% | [2] -24.1% | [3] -21.6% | [4] -36% | [5] 5.55% | [6] -0.3%

FC(F)(F)c1nc2ccccc2[nH]1
inactive: [1] 16.9% | [2] -1.4% | [3] 9.55% | [4] 14.8% | [5] -1.65% | [6] 13.3%

O=C(Nc1nnc(C(F)(F)F)s1)c1c(F)cccc1F
inactive: [1] 7.75% | [2] 16.7% | [3] 24.9% | [4] 19.5% | [5] 37% | [6] 30.1%

CCCCCCCCCCCCCCCC(=O)OCC1OC(n2cc(F)c(=O)[nH]c2=O)C(NC(=O)N(CCCl)N=O)C(O)C1O (configuration not stated)
inactive: [1] -16.1% | [2] -31.8% | [3] -16.6% | [4] -2.1% | [5] -24.4% | [6] -23.1%

CC(C)CC1OCC(C)(C)C(C(C)C)O1 (configuration not stated)
inactive: [1] -8% | [2] -6.1% | [3] -17.4% | [4] 2% | [5] -0.4% | [6] 0.4%

COc1cc2c(cc1OC)C1CCc3ccccc3CN1CC2 (configuration not stated)
inactive: [1] 0.7% | [2] -25.5% | [3] -6.85% | [4] 8.95% | [5] -15.8% | [6] 3.15%

CC1(C)SC(N=C=Nc2ccccc2)CN1C=O (configuration not stated)
inactive: [1] 8.55% | [2] 1.85% | [3] -14.4% | [4] -10.1% | [5] 9.5% | [6] -0.4%

N#CCc1ccc(/C(C#N)=C2/OC(=N)C(c3ccc(CC#N)cc3)C2=O)cc1 (configuration not stated)
inactive: [1] -10.3% | [2] 2.65% | [3] -5.45% | [4] -21.6% | [5] -20.7% | [6] -16.4%

O=C(OC1C#CCSCC#C/C=C\1)c1ccc2c(c1)C(=O)c1ccccc1C2=O (configuration not stated)
inactive: [1] -0.05% | [2] -34% | [3] -53.2% | [4] -37% | [5] -16.9% | [6] -61.6%

Cc1ccc(NC(=O)/C=C2\CONC(c3ccccc3)=N2)cc1
inactive: [1] -10.1% | [2] -5.7% | [3] -8.3% | [4] -15.2% | [5] -6.9% | [6] 1.75%

O=C(c1ccc(F)cc1)c1ccc2ccccc2c1
inactive: [1] 8.75% | [2] -1.3% | [3] -3.35% | [4] 10.7% | [5] 2% | [6] 5%

CN1NC(c2ccccc2)NN(C)C1=S
inactive: [1] -19.8% | [2] -25.6% | [3] -12% | [4] -16.6% | [5] -4.45% | [6] 3.05%

O=C1NC(=S)S/C1=C/c1cn(-c2ccccc2)nn1
inactive: [1] 17.4% | [2] 3.15% | [3] -5.05% | [4] -18.2% | [5] 1.75% | [6] 10.6%

CCOC(=O)Cc1nc2sc(C)c(-c3ccccc3)c2c(=O)[nH]1
inactive: [1] 32.4% | [2] 19.6% | [3] 27.5% | [4] 3.35% | [5] 17.2% | [6] 31.4%

COc1ccc(C2=NOC(c3ccc(OC)cc3)C2)cc1 (configuration not stated)
inactive: [1] -6.85% | [2] -18.3% | [3] -7.25% | [4] -13.8% | [5] 6.05% | [6] 9.55%

N#CC(=Nc1ccccc1N(C(=O)c1ccccc1)C(=O)c1ccccc1)c1ccccc1
inactive: [1] -21.3% | [2] -19.4% | [3] -30.4% | [4] 2.95% | [5] -51.5% | [6] -38.4%

CC1(C)CCC(=O)OC1C[N+](=O)[O-] (configuration not stated)
inactive: [1] 39.8% | [2] -10.8% | [3] 24.2% | [4] 11.8% | [5] 0.3% | [6] 39.4%

Clc1ccccc1-n1cccc1/C=N\N=C/c1cccn1-c1ccccc1Cl
inactive: [1] 0.15% | [2] 1.7% | [3] -6.1% | [4] -53.7% | [5] -1.8% | [6] -8%

CS(=O)(=O)c1[nH]nc2[nH]c(=O)[nH]c(=O)c12
inactive: [1] -30.5% | [2] -30.4% | [3] -26.5% | [4] -4.7% | [5] -28.8% | [6] 6.85%

NC(=O)c1cccc(NC=O)c1
inactive: [1] 5.3% | [2] 6% | [3] 22.1% | [4] 29.7% | [5] 4.45% | [6] 25.8%

COC(=O)/C(C#N)=C1\CCC(OC)N1 (configuration not stated)
inactive: [1] -4.25% | [2] 6.95% | [3] -21.2% | [4] 3.7% | [5] -13.1% | [6] -24.9%

CCOC1NC(=O)c2ccccc21 (configuration not stated)
inactive: [1] 22.1% | [2] 6.15% | [3] 5.85% | [4] 22.2% | [5] 19.1% | [6] 12.8%

OC1c2ccccc2C(O)c2c1ccc1c2CN(Cc2ccccc2)CC1 (configuration not stated)
inactive: [1] 5.05% | [2] 8.25% | [3] 1.95% | [4] 15.1% | [5] 1.3% | [6] 33.2%

FC(F)(F)c1cccc2[nH]cnc12
inactive: [1] -24.6% | [2] -2.85% | [3] 6.25% | [4] -12.4% | [5] -4.65% | [6] 2.3%

O=C1NC(N2CCCC(CO)C2)=N/C1=C\c1ccc(Cl)cc1 (configuration not stated)
inactive: [1] 25.6% | [2] -10.9% | [3] -18.9% | [4] 23.6% | [5] -17.8% | [6] -19.1%

CSc1nc(N)c(NS(=O)(=O)c2ccccc2)c(=O)[nH]1
inactive: [1] -10.6% | [2] -18.1% | [3] -17.6% | [4] -2.9% | [5] 6.95% | [6] 6.05%

O=[N+]([O-])c1ccc(N/N=C/c2ccc(CO)cc2)c([N+](=O)[O-])c1
inactive: [1] 4% | [2] -5.65% | [3] 18.1% | [4] -13.9% | [5] 6.1% | [6] 17.2%

O=S(=O)(C/C=C/COc1ccccc1)c1ccc2ccccc2c1
inactive: [1] 3.05% | [2] 2.65% | [3] 23.8% | [4] 3.6% | [5] -5.85% | [6] -12.9%

CC(=O)NC(c1ccc(Cl)cc1)(c1ccc(Cl)cc1)C(Cl)(Cl)Cl
inactive: [1] -18.6% | [2] -35% | [3] -7.4% | [4] 8.5% | [5] 10.4% | [6] -3.25%

O=C(Nc1ccccc1)NC1CCCC1
inactive: [1] 4.65% | [2] 7.85% | [3] -1.8% | [4] -5.5% | [5] -12.2% | [6] -1.2%

CCCC1SCC(C)(C)NC1=O (configuration not stated)
inactive: [1] 4.85% | [2] 3.25% | [3] -1.9% | [4] -18.4% | [5] 7.05% | [6] -2.4%

CCOC(=O)c1c[nH]c(=S)n(C)c1=O
inactive: [1] -6.6% | [2] -10.2% | [3] -6.65% | [4] -14.1% | [5] 0.4% | [6] 2.1%

Cc1nc(C)c(N2CCN(S(=O)(=O)N(Cc3ccccc3)Cc3ccccc3)CC2)c(=O)[nH]1
inactive: [1] -22.7% | [2] -5.95% | [3] -32.3% | [4] 3.85% | [5] -5.65% | [6] 4.2%

COC(=O)C(C)Oc1ccccc1 (configuration not stated)
inactive: [1] 2.35% | [2] -28.2% | [3] -9.4% | [4] -4.8% | [5] -10% | [6] -18.5%
